± gives the standard deviation of the averaged measurements.
Experiments:
Details in all cases: concentration: 10 µM; 24 h
HCC1569 [1] = assay: cell number relative to DMSO (% of DMSO); higher = more cells (less growth inhibition / toxicity)
Procedure, shortened: (§1)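 Cell number or H1.0 nuclear intensity appears as percent of the plate control, based on the median of replicates. Measurements came from HCC1569 and TDF cells exposed in triplicate to compounds at 10 µM for 24 h at 37 °C, then imaged in six fields per well at ×10. Positional effects were smoothed out of HCC1569 values.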

TDF [2] = assay: as above
Procedure, shortened: as §1

TDF [3] = assay: H1.0 immunofluorescence intensity relative to DMSO (% of DMSO); higher = stronger H1.0 induction, active = 120 or more
Procedure, shortened: as §1

HCC1569 [4] = assay: H1.0 immunofluorescence intensity relative to DMSO (% of DMSO); higher = stronger H1.0 induction, active = 140 or more
Procedure, shortened: as §1
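Wherever H1.0 immunofluorescence intensity relative to DMSO is given: TDF is a line of transformed human dermal fibroblasts of mesenchymal origin.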
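Wherever cell number relative to DMSO is given: TDF denotes transformed human dermal fibroblasts of mesenchymal origin.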

Row | Compound | cell number (HCC1569 [1]) | cell number (TDF [2]) | H1.0 immunofluorescence intensity (TDF [3]) | H1.0 immunofluorescence intensity (HCC1569 [4])
1 | O=C1CCc2c(ccc3ccccc23)O1 [1,2-dihydro-3H-benzo[f]chromen-3-one] | 103 | 101 | 95.1 (inactive) | 92.7 (inactive)
2 | O=C(NC(Cc1cc(=O)[nH]c2ccccc12)C(=O)O)c1ccc(Cl)cc1 (centres undefined) [Rebamipide] | 104 | 99.7 | 93.2 (inactive) | 105 (inactive)
3 | Cn1c(-c2ccc3c(c2)OCO3)cc(=O)c2ccccc21 [Graveoline] | 103 | 99.8 | 101 (inactive) | 96.9 (inactive)
4 | CC(O)CCCC(O)C=CC1C(O)CC(=O)C1CC=CCCCC(=O)O [19(R)-Hydroxy-prostaglandin E2] | 98.1 | 92.7 | 95.7 (inactive) | 92.1 (inactive)
5 | Nc1ccn(C2CCC(CO)O2)c(=O)n1 (centres undefined) ["2',3' - Dideoxycytidine"] | 107 | 87.5 | 100 (inactive) | 101 (inactive)
6 | c1cc(OCCN2CCCCC2)cc(-c2n[nH]c3ccc(-c4ncn[nH]4)cc23)c1 | 88.3 | 107 | 84.6 (inactive) | 115 (inactive)
7 | CCCCCC(O)C=CC1=C(CC=CCCCC(=O)O)C(=O)CC1 (centres undefined) [Prostaglandin B2] | 109 | 109 | 92 (inactive) | 97.4 (inactive)
8 | Cc1ccc(C(=O)Nc2ccc(S(=O)(=O)[O-])c3cc(S(=O)(=O)[O-])cc(S(=O)(=O)[O-])c23)cc1NC(=O)c1cccc(NC(=O)Nc2cccc(C(=O)Nc3cc(C(=O)Nc4ccc(S(=O)(=O)[O-])c5cc(S(=O)(=O)[O-])cc(S(=O)(=O)[O-])c45)ccc3C)c2)c1 [Suramin] | 94.4 | 86.9 | 96.7 (inactive) | 107 (inactive)
9 | O=c1cc(N2CCOCC2)nc2c3ccccc3ccn12 | 95.2 | 91.4 | 94.7 (inactive) | 111 (inactive)
10 | CC1CC=CC=CC=CC=CC(OC2OC(C)C(O)C(N)C2O)CC2OC(O)(CC(O)CC3OC3C=CC(=O)O1)CC(O)C2C(=O)O (centres undefined) [Pimaricin] | 106 | 94 | 94.9 (inactive) | 88.8 (inactive)
11 | NCCS(=O)(=O)O [Taurine] | 98.1 | 112 | 96.4 (inactive) | 98.7 (inactive)
12 | CCCCCCCCCCCCCCCCCCc1ccc(C(=O)/C=C/C(=O)O)cc1 [(2E)-4-(4-octadecylphenyl)-4-oxo-2-butenoic acid] | 100 | 105 | 97.6 (inactive) | 107 (inactive)
13 | CCCCCC=CCC1OC1C=CC(O)CC=CCCCC(=O)O (centres undefined) [Hepoxilin A3] | 107 | 102 | 93.8 (inactive) | 100 (inactive)
14 | CC(Cc1ccc(O)c(O)c1)(NN)C(=O)O.O (centres undefined) [Carbidopa.H2O] | 103 | 107 | 99.8 (inactive) | 104 (inactive)
15 | Cl.NC12CC3CC(CC(C3)C1)C2 [Amantadine hydrochloride] | 107 | 109 | 104 (inactive) | 98.4 (inactive)
16 | CCC=CCC=CCC=CCCCCCCCC(=O)O [Linolenic acid] | 104 ± 3.3 | 98.7 ± 9 | 101 (inactive) | 97.6 (inactive)
17 | CC1=C(CC(=O)O)c2cc(F)ccc2C1=Cc1ccc(S(C)=O)cc1 (centres undefined) [Sulindac] | 103 ± 2 | 111 ± 6.2 | 95 (inactive) | 100 (inactive)
18 | OB1OCc2cc(F)ccc21 [5-fluoro-2,1-benzoxaborol-1(3H)-ol] | 104 | 104 | 95.6 (inactive) | 98.5 (inactive)
19 | O=c1[nH]c2ccccc2c2ccccc12 [6(5H)-Phenanthridinone] | 100 | 109 | 93.8 (inactive) | 104 (inactive)
20 | CC(C)c1ccc(C(=O)N=C(N)N)cc1S(C)(=O)=O [N''-[4-isopropyl-3-(methylsulfonyl)benzoyl]guanidine] | 101 | 93.4 | 99.1 (inactive) | 100 (inactive)
21 | CNC(=C[N+](=O)[O-])NCCSCc1ccc(CN(C)C)o1.Cl [Ranitidine.HCl] | 110 | 106 | 95.3 (inactive) | 103 (inactive)
22 | NC(N)=NC(=O)c1nc(Cl)c(N)nc1N [Amiloride] | 101 | 103 | 97.3 (inactive) | 102 (inactive)
23 | COCC(=O)NCC=Cc1ccc2ncnc(Nc3ccc(Oc4ccc(C)nc4)c(C)c3)c2c1 | 76.8 | 94.9 | 98.3 (inactive) | 158 (active)

Row | Compound | cell number (HCC1569 [1]) | cell number (TDF [2]) | H1.0 immunofluorescence intensity (TDF [3]) | H1.0 immunofluorescence intensity (HCC1569 [4])
24 | COc1cc(-c2oc3cc(O)cc(O)c3c(=O)c2OC2OC(CO)C(O)C(O)C2O)cc(OC)c1O (centres undefined) [Syringetine-3-glucoside] | 102 | 93 | 101 (inactive) | 90.4 (inactive)
25 | Nc1ccc2c3c(cccc13)C(=O)NC2=O [4-Amino-1,8-naphthalimide] | 94.1 | 77.8 | 104 (inactive) | 150 (active)
26 | Cc1cc(O)c2c(c1)C(=O)c1cc(O)cc(O)c1C2=O [Emodin] | 98.4 ± 1.2 | 96.8 ± 5.4 | 98.6 (inactive) | 89.8 (inactive)
27 | Cn1c(=O)c2[nH]cnc2n(C)c1=O [Aminophylline] | 103 | 115 | 98.7 (inactive) | 96.4 (inactive)
28 | CCN(CC)C(=S)SSC(=S)N(CC)CC [Disulfiram] | 93.4 ± 1.7 | 39 ± 4.7 | 123 (active) | 116 (inactive)
29 | COC(=O)[C@@H](N)CSCC=C(C)CCC=C(C)CCC=C(C)C [S-Farnesyl-L-cysteine methylester] | 106 | 94.7 | 95.6 (inactive) | 103 (inactive)
30 | CN1C2CCC1CC(NC(=O)c1nn(C)c3ccccc13)C2.O=C(O)C=CC(=O)O (centres undefined) [LY-278,584 maleate] | 104 | 94.8 | 99.1 (inactive) | 93 (inactive)
31 | CNCC(O)C(O)C(O)C(O)CO (centres undefined) [Meglumine] | 103 | 120 | 99.3 (inactive) | 92.4 (inactive)
32 | NS(=O)(=O)c1ccc(N2CCN(CC[C@@H]3OCCc4ccccc43)CC2)cc1 | 101 | 102 | 99.4 (inactive) | 104 (inactive)
33 | O=C(O)CCC(=O)c1ccc(-c2ccccc2)cc1 [Fenbufen] | 101 | 103 | 92.2 (inactive) | 119 (inactive)
34 | CNCC(O)c1ccc(O)c(O)c1.O=C(O)C(O)C(O)C(=O)O [L-(+)-Epinephrine tartrate] | 104 | 97 | 93.2 (inactive) | 106 (inactive)
35 | CCOC(=O)C1=C(C)NC(C)=C(C(=O)OC)C1c1cccc([N+](=O)[O-])c1 (centres undefined) [Nitrendipine] | 97.8 ± 5.5 | 101 ± 10 | 101 (inactive) | 122 (inactive)
36 | CN(C)CCOc1ccc(C(=C(CCCl)c2ccccc2)c2ccccc2)cc1 [Toremifene] | 97.2 | 104 | 102 (inactive) | 122 (inactive)
37 | CC(C)=CCC[C@@H](C)[C@H]1CC[C@H]2[C@@H]3CC=C4C[C@@H](O)CC[C@]4(C)[C@H]3CC[C@]12C [(3beta)-cholesta-5,24-dien-3-ol] | 103 | 88.8 | 96 (inactive) | 101 (inactive)
38 | O=C1CCC(N2C(=O)c3ccccc3C2=O)C(=O)N1 (racemic) | 103 | 108 | 99.5 (inactive) | 99.3 (inactive)
39 | CCN(CC)CCNC(=O)c1cc(S(C)(=O)=O)ccc1OC.Cl [Tiapride hydrochloride] | 111 | 107 | 96.7 (inactive) | 99.3 (inactive)
40 | Cn1c(=O)c2c(ncn2Cc2ccc(C(C)(C)C)cc2)n(C)c1=O | 81.6 | 71.4 | 106 (inactive) | 154 (active)
41 | CCOC(=O)c1cnc2c(cnn2CC)c1NN=C(C)C.Cl [Etazolate hydrochloride] | 107 | 101 | 86.8 (inactive) | 99.5 (inactive)
42 | CCCCNc1c(C(=O)OCC)c(C)nc2c1cnn2CC [Tracazolate] | 105 | 108 | 92.8 (inactive) | 107 (inactive)
43 | NC(Cc1cccc(-c2ccccc2CP(=O)(O)O)c1)C(=O)O (stereo not drawn) [Phenylbenzene-omega-phosphono-alpha-amino acid] | 99.4 | 104 | 89.5 (inactive) | 105 (inactive)
44 | CC(CC(c1ccccc1)c1ccccc1)NC(C)(C)C.Cl (centres undefined) [N-(tert-butyl)-4,4-diphenyl-2-butanamine hydrochloride] | 97.9 | 97.5 | 99.1 (inactive) | 101 (inactive)
45 | COc1ccc2[nH]c(I)c(CCNC(C)=O)c2c1 [2-Iodomelatonin] | 100 | 111 | 92 (inactive) | 93.2 (inactive)
46 | CC(C)=CCc1cc2c(cc1O)oc(=O)c1c3ccc(O)cc3oc21 | 106 | 95.7 | 94.4 (inactive) | 106 (inactive)
